Screens (PubChem BioAssay)
The full list was thinned out, with hits kept by preference.
RORgamma inh – qHTS for inhibitors of ROR gamma transcriptional activity; Drosophila S2 Gal4-RORgamma UAS-luciferase reporter, 20 h; Potency, µM (highest dose often 53.6 µM), hits mostly inhibitors; actives 5.4% (n = 310,000); also: nearly all actives have a fitted effect of over 60% in size
Target sequence (P51450 whole entry, looked up, the tested form may be a part): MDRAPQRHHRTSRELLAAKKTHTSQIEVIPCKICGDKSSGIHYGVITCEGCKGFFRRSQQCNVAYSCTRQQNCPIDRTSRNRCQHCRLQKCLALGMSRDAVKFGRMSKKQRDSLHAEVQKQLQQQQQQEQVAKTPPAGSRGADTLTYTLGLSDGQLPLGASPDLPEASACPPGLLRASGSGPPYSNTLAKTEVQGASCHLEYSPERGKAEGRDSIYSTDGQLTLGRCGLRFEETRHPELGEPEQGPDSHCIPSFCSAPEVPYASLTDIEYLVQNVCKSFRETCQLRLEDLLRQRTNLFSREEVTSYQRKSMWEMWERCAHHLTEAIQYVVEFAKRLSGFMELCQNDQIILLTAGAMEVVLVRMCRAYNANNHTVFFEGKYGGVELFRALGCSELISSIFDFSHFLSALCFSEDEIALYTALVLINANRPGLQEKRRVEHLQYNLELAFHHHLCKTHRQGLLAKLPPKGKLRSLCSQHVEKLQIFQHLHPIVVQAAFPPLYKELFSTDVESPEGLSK
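Using a luciferase readout, inhibitors were identified by reduced reporter activity in Drosophila cells coexpressing a copper-inducible Gal4–ROR gamma fusion and UAS-driven Photinus luciferase, incubated 20 hr after 700 uM copper sulfate.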
ERG-DNA inh – qHTS for Small Molecule Inhibitors of the ERG Ets/DNA interaction; fluorescence polarization, His-ERG Ets domain / labelled DNA; Transcriptional regulator ERG (Homo sapiens), P11308; Potency, µM (doses to about 76.9 µM), actives largely listed as inhibitors; actives 0.028% (n = 370,000); active = well fitted inhibition curve with a large enough effect in the polarisation, with a control signal flat; inconclusive = small, poorly fitted or top-dose-only effect, or effect the other way, or a change in a side signal; inactive = no such curve, though single readings can be large or run the other way; the % refers to the polarisation;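 also: polarization taken with two DNA probes labelled with fluorescein and Texas red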
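His-tagged ERG Ets domain (1 uM in the protein solution; 300mM KCl, 50mM Tris-HCl, 1mM EDTA, 1mM DTT, pH 7.5) received compound, then a probe mix of 5 nM fluorescein-DNA and 100nM Texas-615-DNA. Fluorescence polarization was read for both dyes.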
Gal4-VP16 FLuc – VP16 counterscreen qHTS for inhibitors of ROR gamma transcriptional activity; AID 2546, 2010; actives 3.5% (n = 310,000); Potency, µM (highest dose often 53.6 µM), hits mostly inhibitors; Drosophila S2 Gal4-VP16 UAS-luciferase, luminescence, 20 h;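 also: Gal4-VP16 expression switched on by copper sulfate through the metallothionein promoter; nearly all actives have a fitted effect of over 50% in size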
Giardia killer – Small Molecules that selectively kill Giardia lamblia: qHTS. Giardia lamblia trophozoite viability. activity change, % at 7.66 µM, hits read low. actives 0.15% (n = 340,000); in the data active = activity change below about -80%; inconclusive = between about -30% and that limit;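 also: parasites exposed to compound for two days anaerobically before the ATP read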
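Viability, read as ATP luminescence: trophozoites at 100 cells/well, compound added, 48 hrs anaerobic at 37 deg C, then 15-30 min room-temperature development before reading.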
a7 integrin act – qHTS for Activators of Integrin-Mediated Alleviation for Muscular Dystrophy. Potency, µM (highest dose often 38.3 µM), most hits filed as activators. AID 624291, 2012. actives 0.064% (n = 350,000). alpha7betagal myoblasts, beta-gal FDG fluorescence, 48 h; also: nearly all actives have a fitted effect of over 60% in size
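Alpha7betagal+/- myoblasts (passage 13) were plated 16-24 hr, then exposed to compounds (1:260 dilution of DMSO stock) for 48 hours at 37C. After MPER lysis, β-galactosidase reporter activity was read as FDG fluorescence (ex 480/em 540) after 30 minutes.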
Of the large screens only hits and unclear results are named; the others gave an inactive call. Unless noted, calls follow the shape of the dose curve; as a rule, active = well fitted curve in the direction sought with a large enough effect; inconclusive = small, poorly fitted or top-dose-only effect, or another doubt; inactive = no such curve, though single readings can be large; an effect the other way counts as inactive or inconclusive.

CCN(CC)c1ccc(C2Nc3cccc4cccc(c34)N2)cc1	none
C=CCn1c(CCSCc2ccc(OC)c(C)c2)n[nH]c1=S	RORgamma inh 2.5µM
CC(C)c1ccccc1NC(=O)COc1ccc(C(=O)NCCc2ccccc2)cc1	RORgamma inh inconclusive, Gal4-VP16 FLuc 18µM
CCC(C)c1ccc(NC(=S)NCc2cccs2)cc1 (centres undefined)	RORgamma inh 7.1µM, Gal4-VP16 FLuc 11µM
Cc1ccc(C)c(NC(=S)N=Nc2c(O)n(C)c3ccc(S(=O)(=O)N4CCOCC4)cc23)c1	RORgamma inh 0.631µM, Gal4-VP16 FLuc 1.12µM
Cc1cccc(Nc2nc(N)nc(CCl)n2)c1	RORgamma inh inconclusive, Gal4-VP16 FLuc 10µM
COC(=O)c1cc2oc3ccccc3c2n1CC(=O)Nc1cc(OC)cc(OC)c1	none (no result: RORgamma inh, Gal4-VP16 FLuc, Giardia killer, a7 integrin act)
CC(Sc1nc(N)cc(=O)[nH]1)C(=O)Nc1ccc(N2CCOCC2)cc1 (centres undefined)	none (no result: RORgamma inh, ERG-DNA inh, Gal4-VP16 FLuc, Giardia killer)
CC1CCCO1 (centres undefined)	none (no result: ERG-DNA inh, Giardia killer, a7 integrin act)
O=C(CSc1nnc(Cc2ccccc2)o1)Nc1ccc(Br)cn1	none
Nc1nnc(SCC(=O)Nc2sc3c(c2C(=O)c2ccccc2)CCCC3)s1	RORgamma inh 22µM, Gal4-VP16 FLuc inconclusive
Cc1nc(Nc2nc3ccccc3o2)nc(C)c1C	RORgamma inh 11.2µM, Gal4-VP16 FLuc inconclusive
NC(=S)N/N=C\c1c(OCc2ccccc2Cl)ccc2ccccc12	RORgamma inh 1.1µM, Gal4-VP16 FLuc 3.2µM, a7 integrin act inconclusive
COc1cccc(Cn2c(=O)c(-c3cccc(Cl)c3)nc3cncnc32)c1	none (no result: ERG-DNA inh, Giardia killer, a7 integrin act)
CC1=CN2C(=N)/C(=C/c3ccco3)C(=O)N=C2S1	RORgamma inh inconclusive, Gal4-VP16 FLuc 16µM
Nc1nc(NC(=O)C(Cl)(Cl)Cl)nn1-c1ccccc1	RORgamma inh 12.6µM, Gal4-VP16 FLuc inconclusive (no result: ERG-DNA inh)
COc1ncccc1-c1nnn(-c2ccc(F)cc2)n1	none
Cc1cc(C)c(NC(=O)C(C)n2nc(C)c3sc4ccccc4c3c2=O)c(C)c1 (centres undefined)	none (no result: RORgamma inh, Gal4-VP16 FLuc, Giardia killer, a7 integrin act)
COc1ccc(C(=O)CSc2nnc(CNC(=O)c3ccccc3)o2)cc1	none
COc1ccccc1C(=O)Nc1ccccc1SCc1cc(=O)c2ccccc2[nH]1	none (no result: RORgamma inh, Gal4-VP16 FLuc, Giardia killer, a7 integrin act)
CC[C@H](C)[C@H](NC(=O)[C@H](Cc1ccc(O)cc1)NC(=O)[C@@H]1CCCN1C(=O)[C@@H](N)CCCN=C(N)N)C(=O)N[C@@H](CC(C)C)C(=O)O	none (no result: ERG-DNA inh, Giardia killer, a7 integrin act)
CCCCNC(=O)Cn1nc(N2CCN(c3ccccc3OC)CC2)ccc1=O	none (no result: RORgamma inh, Gal4-VP16 FLuc, Giardia killer, a7 integrin act)
COc1ccc(OC)c(S(=O)(=O)N2CC=C(c3c(C)n(CC(=O)N4CCCC4)c4ccccc34)CC2)c1	none (no result: RORgamma inh, Gal4-VP16 FLuc, Giardia killer, a7 integrin act)
O=c1c2ccccc2[nH]c(=S)n1-c1cccc(S(=O)(=O)N2CCCC2)c1	RORgamma inh 3.2µM, Gal4-VP16 FLuc inconclusive
O=C=Nc1ccc(Cl)c(Cl)c1	RORgamma inh inconclusive (no result: ERG-DNA inh, Giardia killer, a7 integrin act)
CCOC(=O)N1CCC(N(CCN(C)C)C(=S)Nc2cccc(Cl)c2)CC1	none
CCCSc1ccc2nc(-c3ccccc3)cn2c1	RORgamma inh 2.2µM, Gal4-VP16 FLuc 6.3µM, Giardia killer inconclusive
Cc1cc(C)n(-c2nc3ccccc3c(=O)n2OCCOc2ccccc2)n1	RORgamma inh inconclusive, Gal4-VP16 FLuc 14.1µM
CC(C)Cn1c(N)c(C(=O)COC(=O)c2ccc3c(c2)OCCO3)c(=O)n(C)c1=O	none
Cc1cccc(C)c1OCC(=O)N[C@@H](Cc1ccccc1)[C@@H](O)C[C@H](Cc1ccccc1)NC(=O)[C@H](C(C)C)N1CCCNC1=O	RORgamma inh inconclusive (no result: ERG-DNA inh, Giardia killer, a7 integrin act)
CCC1CCCCN1C(=O)Cn1c(=O)n(-c2ccccc2C(F)(F)F)c(=O)c2c(C)c(C(=O)N(C)C)sc21 (centres undefined)	none (no result: RORgamma inh, Gal4-VP16 FLuc, Giardia killer, a7 integrin act)
S=C(NCCCc1ccccc1)Nc1ccc(Cl)cc1	RORgamma inh 4.5µM, Gal4-VP16 FLuc 5µM
O=C(CCc1ccccc1)NC(c1cccs1)c1cc(Cl)c2cccnc2c1O (centres undefined)	RORgamma inh 0.63µM, Gal4-VP16 FLuc 0.79µM
COc1ccc(OCc2nnc(SCC(=O)Nc3ccc(C)cc3)o2)cc1	none
COc1ccc2nc(NC(=S)NC(=O)c3ccco3)sc2c1	RORgamma inh 1.1µM, Gal4-VP16 FLuc inconclusive, Giardia killer inconclusive
Cc1ccc(C(=O)c2c(NC(=O)CSc3nnc(N)s3)sc3c2CCCC3)cc1	none
CCCCCCC(=O)N(O)C1CC(=O)N(Cc2ccccc2)C1=O (centres undefined)	RORgamma inh 10µM
CCOC(=O)CSc1cccc2cccnc12	RORgamma inh inconclusive, Gal4-VP16 FLuc 10µM
COC(=O)[C@H]1C[C@@H]2CC[C@@H](O)C[C@@H]2N1Cc1c(F)cccc1Cl	none (no result: ERG-DNA inh, Giardia killer, a7 integrin act)
CCc1ccc(NC(=S)N2CCC(NC(=O)c3ccccc3OC)CC2)cc1	RORgamma inh 10µM
COc1cccc([C@@H]2Oc3ccc(OC)cc3C[C@H]2OC(=O)NCc2ccco2)c1	none (no result: ERG-DNA inh, Giardia killer, a7 integrin act)
COCCNc1nnc(SCC(=O)c2ccc3c(c2)OCO3)s1	none
O=C(NC1=NCCS1)c1sc2cc(Cl)cc(Cl)c2c1Cl	RORgamma inh 6.3µM, Gal4-VP16 FLuc inconclusive
O=C(c1cnccn1)N1CCC[C@@]2(CCN(C(c3ccccc3)c3ccccc3)C2)C1	none (no result: ERG-DNA inh, Giardia killer, a7 integrin act)
O=c1c2ccccc2sn1-c1ccccc1F	none (no result: RORgamma inh, ERG-DNA inh, Gal4-VP16 FLuc, Giardia killer)
COC(=O)c1ccc(C(=O)NC(=S)Nc2nc3c(s2)CC(C)CC3)cc1 (centres undefined)	RORgamma inh 1µM, Gal4-VP16 FLuc 2µM
CCN1CCCC(Sc2nc3c([nH]2)c(=S)n(C)c(=O)n3C)C1 (centres undefined)	RORgamma inh 3.98µM, Gal4-VP16 FLuc 6.31µM
CCOc1ccc(Br)cc1C(=O)N/N=C/c1ccccn1	RORgamma inh 11µM
Cc1ccsc1/C=N/n1c(C2CCCCC2)n[nH]c1=S	RORgamma inh 2.5µM, Gal4-VP16 FLuc 3.2µM
COc1ccc(/C=C/C(=O)NC(=S)NN2CCCCC2c2cccnc2)cc1OC (centres undefined)	RORgamma inh 12.6µM, Gal4-VP16 FLuc 15.8µM
CCn1c(-c2ccc(F)cc2)n[nH]c1=S	RORgamma inh 1.1µM, Gal4-VP16 FLuc 2µM
O=C(CCCCl)NC(=S)Nc1cc(C(F)(F)F)ccc1N1CCOCC1	RORgamma inh 7.9µM, Gal4-VP16 FLuc inconclusive
O=C(N/N=C1/C[C@@H](O)[C@@H](O)[C@@H]2[C@@H]3C(=O)N(c4cccc(Oc5ccccc5)c4)C(=O)[C@H]3CC[C@H]12)OCc1ccccc1	none (no result: ERG-DNA inh, Giardia killer, a7 integrin act)
CC(C)(C)C(=O)Nc1cc(C(F)(F)F)ccc1N1CCOCC1	RORgamma inh inconclusive
CCn1ncc(NC(=O)Nc2cccc(C(F)(F)F)c2)c1C(N)=O	none
CC(=O)Nc1ccc(C2=NNC(=Nc3cccc(S(=O)(=O)N(C)C)c3)SC2)cc1	Gal4-VP16 FLuc inconclusive
CC(=O)NC(c1cccs1)c1cc([N+](=O)[O-])c2cccnc2c1O (centres undefined)	RORgamma inh 6.3µM, Gal4-VP16 FLuc 16µM
Cc1ccc(Cn2cccc2/C=N/NC(=S)Nc2ccc(C)cc2)cc1	RORgamma inh 0.4µM, Gal4-VP16 FLuc 4µM
CN1C(=O)C(Cl)(Cl)C(=O)c2ccccc21	RORgamma inh 11µM, Gal4-VP16 FLuc inconclusive
